LANA DNA inh – inhibitors of KSHV C-LANA binding to DNA, primary screen, biochemical, fluorescence polarization, FAM-LBS DNA, MBP-C-LANA, single point | actives 0.078% (n = 340,000) | inhibition, % at 9 µM | Kaposi's sarcoma herpesvirus LANA C-terminal domain (residues 932-1162) DNA binding;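 active = highest replicate inhibition at or above 60% at 9 µM, even if other replicates fall short; inactive = all replicates below 60% inhibition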
Keap1 Nrf2 FP – Keap1-Nrf2 protein-protein interaction inhibitors, primary screen, biochemical, fluorescence polarization, single point. actives 0.15% (n = 340,000). inhibition, % at 9.4 µM. AID 504523, 2011. Kelch-like ECH-associated protein 1 (Homo sapiens), Q14145. Keap1 Kelch-Nrf2 peptide fluorescence polarization, 1536-well; in the data active = inhibition above about 12%;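 note: human Keap1 Kelch domain with fluorescein labeled Nrf2 9mer peptide probe; higher means more block of Keap1 binding to Nrf2 peptide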
Target sequence (Q14145 whole entry, looked up, the tested form may be a part): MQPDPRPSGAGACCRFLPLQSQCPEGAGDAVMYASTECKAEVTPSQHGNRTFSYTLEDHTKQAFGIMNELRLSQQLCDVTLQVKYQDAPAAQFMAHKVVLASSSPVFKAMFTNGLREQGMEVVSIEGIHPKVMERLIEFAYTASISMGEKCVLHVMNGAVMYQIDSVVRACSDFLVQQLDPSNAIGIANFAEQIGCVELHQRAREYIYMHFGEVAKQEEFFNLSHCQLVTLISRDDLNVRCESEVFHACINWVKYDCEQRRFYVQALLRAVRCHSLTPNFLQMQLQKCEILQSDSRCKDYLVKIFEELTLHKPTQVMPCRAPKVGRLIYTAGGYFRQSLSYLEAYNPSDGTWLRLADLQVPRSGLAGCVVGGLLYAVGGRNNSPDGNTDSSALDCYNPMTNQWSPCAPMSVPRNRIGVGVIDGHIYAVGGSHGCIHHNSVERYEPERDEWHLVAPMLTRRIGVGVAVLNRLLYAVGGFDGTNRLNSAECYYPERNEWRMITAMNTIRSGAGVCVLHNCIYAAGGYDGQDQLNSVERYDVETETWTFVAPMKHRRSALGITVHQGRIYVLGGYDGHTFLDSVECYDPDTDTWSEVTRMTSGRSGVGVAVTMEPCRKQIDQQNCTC
LANA-H2B inh – blockers of LANA interaction with H2A/H2B – biochemical, FP readout, HTS, primary screen; Protein LANA1 (Human herpesvirus 8 type P (isolate GK18)), Q9QR71; cell-free LANA-H2A/H2B peptide, fluorescence polarization; inhibition, % (test concentration not listed); actives 0.6% (n = 320,000); in the data active = inhibition mostly above about 10%, no sharp cut-off; inactive = mostly below about 6.7%
RTF Ca sens act – cardiac RTF calcium sensitivity activators, primary screen, biochemical, IANBD-TnC fluorescence, EC20 calcium. Troponin I, cardiac muscle (Homo sapiens) + Troponin T, cardiac muscle (Homo sapiens) + …. activation, % at 7.2 µM. IANBD-labeled TnC RTF fluorescence at EC20 calcium; 0% EC20 calcium, 100% full calcium. AID 493008, 2010. actives 0.24% (n = 340,000);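 active = activation above the mean over all tested compounds plus 3 SD, cut at about 30% in these data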;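 note: rise in fluorescence read as greater calcium sensitivity of cardiac thin filaments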
Cardiac RTF inh – cardiac RTF calcium sensitivity inhibitors, primary screen, biochemical, IANBD-TnC fluorescence, EC70 calcium. Troponin I, cardiac muscle (Homo sapiens) + Troponin T, cardiac muscle (Homo sapiens) + …. inhibition, % at 7.15 µM. IANBD-labeled cardiac RTF, Ca2+ fluorescence. actives 0.12% (n = 340,000);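 active = inhibition above the mean inhibition of all tested compounds plus 3 SD, cut at about 17% in these data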;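 note: assay run at fixed EC70 calcium of 1.6 mM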
RTF Ca inh conf – cardiac RTF calcium sensitivity inhibitors, confirmation, biochemical, fluorescence readout | shares compounds with Cardiac RTF inh | reconstituted cardiac thin filaments | inhibition, % at 7.15 µM | actives 8% (n = 360); in the data active = inhibition above about 18%
Each line names hits and unclear results; the compound was inactive in the other large screens (follow-up assays come after a bar, where shown). Compounds with a hit are over-represented: about 1% of the library has one in this group of screens.

O=C(CSc1nc(-c2ccccc2)nc2c1Cc1ccccc1O2)Nc1ccc(C(=O)O)cc1	Cardiac RTF inh 20.4 (no result: LANA-H2B inh) | RTF Ca inh conf inactive
COc1ccccc1C(=O)N/C(=N/c1nc(C)cc(C)n1)Nc1ccccc1	none
CC(C)CNS(=O)(=O)c1ccc(S(=O)(=O)N2CCC3(CC2)OCCO3)cc1	none
COc1ccc(NC(=O)CC2S/C(=N\c3nccs3)N(C)C2=O)cc1 (stereo not given)	none
C=CCC[C@H](Cc1ccc(F)cc1)C(=O)OC[C@@H](NC(=O)[C@@H](CC=C)CC(=O)N[C@@H](CO)Cc1ccccc1)C(C)(C)C	none
CCOc1ccc(OCC)c(NC(=O)CN2CCN(CC)CC2)c1	none
COCCNc1oc(/C=C/c2ccccc2OC)nc1S(=O)(=O)c1ccccc1	Cardiac RTF inh 18.1 | RTF Ca inh conf inactive
O=S(=O)(O)c1cc(O)c2ccc(Nc3ccccc3)cc2c1	LANA DNA inh 92.2, Cardiac RTF inh 32.7 (no result: LANA-H2B inh) | RTF Ca inh conf inactive
CN1CCN(CCNC(=O)c2ccc3nc(-c4ccc(F)cc4)c(-c4ccc(F)cc4)nc3c2)CC1	none
O=[N+]([O-])c1nn(-c2ccc3c(c2)OCCO3)n(O)c1=NCCC1=CCCCC1	Cardiac RTF inh 17.6 | RTF Ca inh conf inactive
O=C(CN1C(=O)/C(=C2\SC(=S)N(CCS(=O)(=O)O)C2=O)c2ccccc21)Nc1cccc(Br)c1	Cardiac RTF inh 30.2 | RTF Ca inh conf inactive
CC(=O)C1=C(C)NC(SCC(=O)c2ccc(F)cc2)=C(C#N)C1CC(C)C (stereo not given)	Cardiac RTF inh 18.8 | RTF Ca inh conf inactive
CC(C)CCN1C(=O)c2ccc(C(=O)Nc3ccccc3C(=O)O)cc2C1=O	none
C/C(CC(=O)Nc1cc(C)ccn1)=N\NC(=O)c1ccc(C(C)(C)C)cc1	none
C=CCSc1nc2sc(C)c(C)c2c(=O)n1CC=C	none
CCC(C)C(NC(=O)C1CCC(C)CC1)C(=O)NC(CCSC)C(=O)OC (stereo not given)	Cardiac RTF inh 17.6 | RTF Ca inh conf inactive
CCOC(=O)Sc1nc2ncncc2[nH]1	none (no result: LANA-H2B inh)
COc1ccccc1Nc1ccc2c(O)cc(S(=O)(=O)O)cc2c1	LANA DNA inh 119.1, Cardiac RTF inh 18.3 (no result: LANA-H2B inh) | RTF Ca inh conf inactive
N#Cc1ccc(N2CCc3ccccc3C2)c([N+](=O)[O-])c1	Cardiac RTF inh 188.0 (no result: LANA-H2B inh) | RTF Ca inh conf inactive
O=C(CSc1nnc(CNC(=O)c2ccc(F)cc2)o1)NCC1CCCO1 (stereo not given)	LANA-H2B inh 17.8, Cardiac RTF inh 26.7 | RTF Ca inh conf inactive
O=C(COc1ccccc1)Nc1ccccc1Oc1ccccc1	none
Cc1ccc(NC(=O)CN(C)C(=O)Cc2coc3cc(C)c(C)cc23)cc1	none (no result: LANA-H2B inh)
OCCCCNCc1ccc(OCc2ccc(Cl)cc2)cc1	Cardiac RTF inh 17.0 | RTF Ca inh conf inactive
O=C(CCS(=O)(=O)c1cccc2nonc12)Nc1ccc(Br)cc1	none
COc1ccc(C)cc1NC(=O)NC1CCCc2ccccc21 (stereo not given)	none
CCN(CC)c1ccc(C(=C2C=CC(=[N+](CC)CC)C=C2)c2ccc(N(CC)CC)cc2)cc1	Cardiac RTF inh 22.9 (no result: LANA-H2B inh) | RTF Ca inh conf inactive
CCOC(=O)c1c(C=O)c(C)n(Cc2ccccc2Cl)c1C	Cardiac RTF inh 17.7 | RTF Ca inh conf inactive
Cc1cc(C(C#N)c2ccccc2F)n2ncnc2n1 (stereo not given)	none
CCOc1ccccc1-c1nc(-c2ccc(NC(=O)Cc3ccccc3OC)cc2)no1	Cardiac RTF inh 17.6 | RTF Ca inh conf inactive
O=S(=O)(O)c1cccc2c(N=Nc3ccc(O)c4ncccc34)cccc12	Cardiac RTF inh 36.8 | RTF Ca inh conf inactive
Clc1ccc(/C=C/c2nc3ccccc3[nH]2)cc1	none
CCc1nnc(NS(=O)(=O)c2ccc(N=CC3=C(O)CC(C)(C)CC3=O)cc2)s1	none
N#Cc1cc2c(nc1SCc1ccccc1)CCCC2=O	Cardiac RTF inh 19.6 | RTF Ca inh conf inactive
OC(CN1c2ccccc2Sc2ccccc21)Cn1nnc2ccccc21 (stereo not given)	Cardiac RTF inh 21.2 | RTF Ca inh conf inactive
CCN(CC(=O)Nc1c(F)cccc1F)C(=O)/C=C/c1ccc2ccccc2n1	Cardiac RTF inh 20.0 | RTF Ca inh conf inactive
O=C(NCC1CCCO1)C1c2ccccc2C(=O)N1C1CCCCCC1 (stereo not given)	none
Cc1cc(NC(=O)NCc2ccccc2)c(=O)n(Cc2ccccc2F)c1	none
CCn1nnc(-c2ccc(N)cc2)n1	none
CCCS(=O)(=O)N1CCC(C(=O)NCCCN2CCCC2=O)CC1	Cardiac RTF inh 19.1 | RTF Ca inh conf inactive
CCOC(=O)Cn1nc(C)cc1NC(=O)c1cccnc1	Cardiac RTF inh 20.7 | RTF Ca inh conf inactive
Cc1ccc(C2CC(c3ccc(NS(C)(=O)=O)cc3)=NN2C(=O)c2ccco2)cc1 (stereo not given)	Cardiac RTF inh 20.2 | RTF Ca inh conf inactive
CN(C)S(=O)(=O)c1ccc(NC(=O)N2CCN(c3ccccc3Cl)CC2)cc1	Cardiac RTF inh 18.9 | RTF Ca inh conf inactive
CCCOc1ccccc1C1NC(=O)NC(C)=C1C(=O)OCCOC (stereo not given)	Cardiac RTF inh 19.2 | RTF Ca inh conf inactive
O=C(C1CCCN(S(=O)(=O)c2cccc3nsnc23)C1)N1CCCCCC1 (stereo not given)	Cardiac RTF inh 17.3 | RTF Ca inh conf inactive
CN(CC(=O)Nc1c(Cl)cccc1Cl)C(=O)c1ccccc1SCC(=O)N1CCCC1	none
C=CCC[C@@H](Cc1ccc(F)cc1)C(=O)OC[C@@H](NC(=O)[C@@H](CC=C)CC(=O)N[C@@H](CO)Cc1ccccc1)C(C)(C)C	Cardiac RTF inh 17.8 | RTF Ca inh conf inactive
CCN1/C(=C/c2ccc3ccccc3[n+]2CC)C=Cc2ccccc21	Cardiac RTF inh 17.4 | RTF Ca inh conf inactive
Cn1cc(/C=C2\SC(=S)N(N3CCOCC3)C2=O)c2ccccc21	none
O=[N+]([O-])c1cccc(/C=N/Nc2ccccn2)c1	none
CCCC1=[N+](CC(=O)c2ccc(C)cc2)CCn2cccc21	none
CCc1cccc(CC)c1NC(=O)COC(=O)CCc1cc(OC)c(OC)c(OC)c1	Cardiac RTF inh 18.6 (no result: LANA-H2B inh) | RTF Ca inh conf inactive

High-throughput results deposited in PubChem BioAssay by several laboratories.
